Experimental data: PubChem BioAssay
The source made the active and inactive calls. Unless noted, how the calls were made is not given here.

How the values were obtained:
[1] = A549 cell viability effects, profiling panel, calcein-AM fluorescence, 48 h, basal (AID 1162); settings: higher = more signal; further: test concentration not given here
[2] = adipocyte viability effects, profiling panel, cell-based, 3T3-L1 adipocytes, calcein-AM fluorescence, 48 h, basal (AID 1163); settings: 3T3-L1 adipocytes viability, higher = more signal; further: test concentration not given here
[3] = HepG2 cell viability effects, profiling panel, calcein-AM fluorescence, 48 h, basal (AID 1164); settings: higher = more signal; further: test concentration not given here
[4] = MM1S cell viability effects, profiling panel, calcein-AM fluorescence, 48 h, basal (AID 1165); settings: higher = more signal;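 further: viability of MM1S multiple myeloma cells under basal unstimulated conditions; test concentration not given here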
[5] = basal RPMI8226 viability, no added stimulus, profiling panel, cell-based, calcein-AM fluorescence, 48 h, PK04 Diversity Set (AID 1166); settings: RPMI8226 myeloma viability, higher = more signal;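 further: cells grown under basal conditions without added stimulus; test concentration not given here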
[6] = basal HepG2 mitochondrial membrane potential changes, profiling panel, cell-based, JC-1 fluorescence, 24 h, 100 nL compound (AID 1167); settings: higher = more signal; further: test concentration not given here
[7] = basal 3T3-L1 adipocyte mitochondrial potential changes, profiling panel, cell-based, JC-1 fluorescence, 3T3-L1 adipocytes, 24 h, 100 nL compound (AID 1168); settings: JC-1 mitochondrial fluorescence, higher = more signal, called active from +8 up or from −8 down; further: test concentration not given here
[8] = basal RPMI8226 mitochondrial membrane potential changes, profiling panel, cell-based, JC-1 fluorescence, 24 h, 100 nL compound (AID 1169); settings: RPMI8226 myeloma, JC-1 mitochondrial potential fluorescence, higher = more signal; further: test concentration not given here
[9] = basal MM1S mitochondrial membrane potential changes, profiling panel, cell-based, JC-1 fluorescence, 24 h, 100 nL compound (AID 1170); settings: higher = more signal; further: test concentration not given here
[10] = A549 lung cancer cell viability effects, profiling panel, resazurin fluorescence, 24 h, PK04 Diversity Set (AID 1171); settings: higher = more signal, called active from +8 up or from −8 down; further: test concentration not given here
[11] = HepG2 liver cancer cell viability effects, profiling panel, resazurin fluorescence, 24 h, PK04 Diversity Set (AID 1172); settings: higher = more signal; further: test concentration not given here
[12] = basal S. cerevisiae growth modulation, no modifier, primary screen, OD600, strain BY4716, 24 h, basal condition (AID 1173); settings: OD600, 24 h, higher = more signal, called active from +8 up or from −8 down
[13] = MM1S myeloma cell viability, profiling panel, resazurin fluorescence, basal, 24 h, PK04 Diversity Set (AID 1174); settings: higher = more signal, called active from +8 up or from −8 down;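 further: MM1S multiple myeloma cell line; test concentration not given here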
[14] = biological target: Dihydroorotate dehydrogenase (quinone), mitochondrial (Plasmodium falciparum (isolate 3D7)) (UniProt Q08210); assay: PfDHODH enzyme inhibitors, primary screen, biochemical, C-terminal His tag, absorbance 600 nm (AID 1175); settings: DCIP absorbance 600 nm, higher = more signal, called active from +8 up or from −8 down;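 further: recombinant parasite enzyme with a five histidine tag at its C terminus; test concentration not given here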
[15] = P. aeruginosa biofilm formation inhibitors, primary screen, strain PAO1, LB-PBS medium, absorbance 600 nm (AID 1176); further: test concentration not given here; settings: P. aeruginosa PAO1 growth/biofilm, A600, 12 h; higher = more signal
[16] = S. cerevisiae RM11-1a growth modifiers, primary screen, strain RM11-1a, OD600, basal, 24 h (AID 1177); settings: OD600, 24 h, higher = more signal, called active from +8 up or from −8 down;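 further: cultures grown under basal conditions with no added stressor; test concentration not given here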
[17] = E. coli acrAB mutant growth effects, primary screen, E. coli filamentation inducers, strain DRC39, OD650, 24 h (AID 1178); settings: higher = more signal, called active from +8 up or from −8 down;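 further: growth measured as culture turbidity by optical density at 650 nm; test concentration not given here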
[18] = E. coli acrAB mutant growth effects, primary screen, E. coli filamentation inducers, strain DRC39, OD650, 48 h (AID 1179);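 further: screen aims at cell division blockers that make cells filament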; settings: E. coli DRC39 delta-acrAB growth, higher = more signal, called active from +8 up or from −8 down
[19] = RPMI8226 myeloma cell viability, profiling panel, resazurin fluorescence, basal, 24 h, PK04 Diversity Set (AID 1180); settings: higher = more signal;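 further: RPMI8826 multiple myeloma cell line at 5000 cells per well; test concentration not given here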
[20] = biological target: E3 ubiquitin-protein ligase XIAP (Homo sapiens) (UniProt P98170); assay: XIAP binders, primary screen, biophysical, small-molecule microarray, fluorescence 635 nm (AID 1181); settings: small-molecule microarray binding, higher = more signal;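 further: score merges 667 nm emission and signal to noise over triplicate slides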
Sequence of E3 ubiquitin-protein ligase XIAP (Homo sapiens) (P98170 whole entry, looked up): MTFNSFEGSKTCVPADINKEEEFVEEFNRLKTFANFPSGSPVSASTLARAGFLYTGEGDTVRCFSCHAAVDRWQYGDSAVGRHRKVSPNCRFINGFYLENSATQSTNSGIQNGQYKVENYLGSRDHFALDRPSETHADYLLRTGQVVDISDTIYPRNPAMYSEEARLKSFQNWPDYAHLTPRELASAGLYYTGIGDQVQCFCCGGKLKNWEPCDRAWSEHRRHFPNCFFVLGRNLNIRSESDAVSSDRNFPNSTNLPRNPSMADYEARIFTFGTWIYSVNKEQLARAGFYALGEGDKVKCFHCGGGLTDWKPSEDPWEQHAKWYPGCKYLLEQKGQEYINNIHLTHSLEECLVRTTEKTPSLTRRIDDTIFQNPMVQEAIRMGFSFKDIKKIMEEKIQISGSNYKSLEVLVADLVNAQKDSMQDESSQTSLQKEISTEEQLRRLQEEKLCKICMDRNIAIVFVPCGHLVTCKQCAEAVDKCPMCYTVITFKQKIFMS

Sequence of Dihydroorotate dehydrogenase (quinone), mitochondrial (Plasmodium falciparum (isolate 3D7)) (Q08210 whole entry, looked up): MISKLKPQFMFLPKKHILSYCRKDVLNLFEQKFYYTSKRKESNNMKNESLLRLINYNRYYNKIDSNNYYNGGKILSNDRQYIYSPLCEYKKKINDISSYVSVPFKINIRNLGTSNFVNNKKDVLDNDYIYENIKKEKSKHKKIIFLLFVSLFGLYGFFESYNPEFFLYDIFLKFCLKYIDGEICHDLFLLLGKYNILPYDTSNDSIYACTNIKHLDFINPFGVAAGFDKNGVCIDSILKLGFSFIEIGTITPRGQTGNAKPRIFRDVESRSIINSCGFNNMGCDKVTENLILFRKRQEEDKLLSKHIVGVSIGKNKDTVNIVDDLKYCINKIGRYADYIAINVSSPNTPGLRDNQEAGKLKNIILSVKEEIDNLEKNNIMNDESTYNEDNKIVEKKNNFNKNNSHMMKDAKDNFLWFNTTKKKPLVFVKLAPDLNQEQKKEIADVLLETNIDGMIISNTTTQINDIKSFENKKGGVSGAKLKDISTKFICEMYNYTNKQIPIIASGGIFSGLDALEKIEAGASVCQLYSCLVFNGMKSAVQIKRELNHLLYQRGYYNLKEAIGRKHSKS

Structure (SMILES)	z-score [1]	z-score [2]	z-score [3]	z-score [4]	z-score [5]	z-score [6]	z-score [7]	z-score [8]	z-score [9]	z-score [10]	z-score [11]	z-score [12]	z-score [13]	composite z-score [14]	z-score [15]	z-score [16]	z-score [17]	z-score [18]	z-score [19]	composite z-score [20]
C=CCC(OC(C)=O)[C@@H]1[C@@H](N(Cc2cccc3ccccc23)C(=O)c2cccc3ccccc23)c2cc(OCCCO)ccc2N1C(=O)c1ccc(-c2ccccc2)cc1 (stereo not given in full)	-0.545	0.511	0.571	0.425	0.0712	1.61	-0.632 (inactive)	0.72	-0.177	-0.227 (inactive)	-0.333	0.134 (inactive)	-1 (inactive)	0.136 (inactive)	-0.309 (inactive)	-0.56 (inactive)	0.161 (inactive)	-0.123 (inactive)	-0.569	-0.232
C=C(/C(=C/C[C@H](OC(=O)c1ccncc1)c1ccc(CO)o1)c1cc(C(=O)OC)ccc1OC)C(C)C	-0.762	-0.0308	-1.15	-1.26	-0.524	-0.133	-1.63 (inactive)	-0.324	-0.251	-0.18 (inactive)	-0.154	-0.368 (inactive)	-0.797 (inactive)	-0.913 (inactive)	1.38 (inactive)	0.112 (inactive)	-0.825 (inactive)	-0.655 (inactive)	-0.9	-0.124
CC(=O)c1ccc(C(O)C2C=CC3C(=O)N(c4ccccc4)C(=O)C3N2Nc2ccc(C#N)cc2)cc1 (stereo not given)	-0.53	-0.292	-0.477	-0.262	-0.821	-1.19	-1.06 (inactive)	-0.257	-0.0349	-0.178 (inactive)	-1.04	-2.04 (inactive)	-0.848 (inactive)	-0.946 (inactive)	0.695 (inactive)	-0.826 (inactive)	-0.821 (inactive)	-0.433 (inactive)	-1.84	-0.396
CC1CC/C=C\[C@H]2OC34C=CCN(c5ccc(Cl)cc5)C(=O)[C@H]3N(CCCCCO)C(=O)[C@]4(C)C2C(=O)O1 (stereo not given in full)	-0.0287	-0.607	0.843	0.743	-0.381	-0.197	-0.0396 (inactive)	-0.909	1.27	-0.194 (inactive)	-0.773	0.0314 (inactive)	0.421 (inactive)	1.22 (inactive)	-0.801 (inactive)	0.0329 (inactive)	-0.113 (inactive)	0.227 (inactive)	0.0738	0.102
CN1C(=O)C2C=CC(C(O)COCc3ccccc3)N(N(c3ccccc3)c3ccccc3)C2C1=O (stereo not given)	1.52	-1.5	0.688	-3.79	-3.67	0.0589	-1.12 (inactive)	-0.974	-1.34	0.419 (inactive)	0.669	-2.9 (inactive)	-0.902 (inactive)	-0.0748 (inactive)	1.04 (inactive)	0.591 (inactive)	0.202 (inactive)	0.0087 (inactive)	-0.861	0.0537
COc1ccccc1CN1C(=O)c2ccccc2[C@@]2(Cc3ccccc3N(CC(F)(F)F)C2=O)[C@@H]1c1ccc(CO)cc1	-0.912	-0.744	0.162	0.291	-0.956	-0.505	-0.363 (inactive)	-0.0759	-0.946	-0.682 (inactive)	-0.108	0.981 (inactive)	-0.987 (inactive)	-11.7 (active)	0.723 (inactive)	0.36 (inactive)	0.224 (inactive)	0.499 (inactive)	-0.624	0.0819
CCOC(=O)C1CCCCN1 (stereo not given)	-0.293	0.542	0.0621	0.481	0.166	-0.319	0.121 (inactive)	0.292	0.319	-0.642 (inactive)	-0.241	0.466 (inactive)	0.122 (inactive)	-0.254 (inactive)	0.0619 (inactive)	0.0958 (inactive)	-0.33 (inactive)	-0.0724 (inactive)	-0.809	-0.222
COc1ccc([Si](C)(C)[C@@H]2[C@@H](CCO)O[C@]3(C(=O)N(Cc4ccc(N5CCCCC5=O)cc4)c4ccccc43)[C@H]2C)cc1	0.108	-0.686	-0.347	-2.8	-3.05	0.714	1.25 (inactive)	0.88	0.572	-1.78 (inactive)	-0.723	-0.173 (inactive)	-0.75 (inactive)	-3.05 (inactive)	1.45 (inactive)	2.69 (inactive)	1.99 (inactive)	1.14 (inactive)	-2.24	-0.184
COC(=O)[C@@]1(Cc2ccc(F)cc2)[C@H]2c3cc(C(=O)N(C)C)n(Cc4cc(F)cc5c4OCOC5)c3C[C@H]2CN1C(=O)c1ccccc1	0.217	0.572	0.607	-1.25	-1.9	1.76	-0.737 (inactive)	-0.74	-0.942	-1.8 (inactive)	-0.933	0.434 (inactive)	-1.73 (inactive)	-0.954 (inactive)	0.728 (inactive)	-0.341 (inactive)	-0.462 (inactive)	0.164 (inactive)	-2.74	0.476
